For 9 compounds, growth results are on record in PubChem BioAssay (NCI).

The panel holds about 83,000 compounds, 20% with a hit somewhere; the sample as a whole holds those more often.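 96-well plates, one dose, 48 hours. Percent growth reported; active if below 10.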 Unmarked numbers belong to inactive results. Calls of active or inactive are those of the source.

Some test systems named below: HCT-15 colon; HT29 colon; SNB-75 CNS; SNB-19 CNS; PC-3 prostate; SK-MEL-5 melanoma; UACC-62 melanoma; LOX IMVI melanoma; SK-MEL-28 melanoma; SK-MEL-2 melanoma; EKVX NSCLC; SN12C renal; UO-31 renal; TK-10 renal; ACHN renal; CAKI-1 renal; CCRF-CEM leukemia; MOLT-4 leukemia; A498 renal; U251 CNS.
Common to all, as to experiment: NCI-60 one-dose screen, 48 h (100 = growth as untreated, 0 = no growth, -100 = all killed)
What all share (conditions): 10 µM unless noted

Regarding `COC(=O)C1=C(C(=O)ONCCN(C)C)C2C=CC1(C(Cc1ccccc1)Nc1ccc(F)cc1)O2` (stereo not given), the growth is 48.1% in the experiment on HCT-15 colon; 75.1% with HT29 colon; 106% with SNB-75 CNS; 105% in the experiment on SNB-19 CNS; 105% in the experiment with PC-3 prostate; 105% in the experiment on SK-MEL-5 melanoma. The growth in the experiment with UACC-62 melanoma was 90.9%; in the experiment on LOX IMVI melanoma, 96.3%; in the experiment on SK-MEL-28 melanoma it was 96.1%; in the experiment with SK-MEL-2 melanoma it was 97%; with EKVX NSCLC, 102%; in the experiment on SN12C renal it was 87%. Also, the growth in the experiment with UO-31 renal was 81%; in the experiment on TK-10 renal it was 65.4%; in the experiment on ACHN renal, -18.8% (active); in the experiment with CAKI-1 renal, 88%; with CCRF-CEM leukemia, 2.02% (active); in the experiment with MOLT-4 leukemia, 30.6%.
With `C[C@]12C[C@H]1CC[C@]1(C)[C@@H]2CC[C@@]23C[C@H](CC[C@H]21)[C@@](O)(CO)C3`, the growth was 88.6% with HCT-15 colon; 100% with HT29 colon; 105% in the experiment with SNB-75 CNS; 95.4% with SNB-19 CNS; 88.9% in the experiment on PC-3 prostate; 97.7% with SK-MEL-5 melanoma. For the same compound, the growth is 76.2% with UACC-62 melanoma; 93.6% in the experiment with LOX IMVI melanoma; 105% with SK-MEL-28 melanoma; 104% with SK-MEL-2 melanoma; 74.8% with EKVX NSCLC; 92% in the experiment on SN12C renal. Also, the growth in the experiment on UO-31 renal was 84%; in the experiment with TK-10 renal it was 100%; in the experiment on ACHN renal, 107%; in the experiment on CAKI-1 renal, 85.9%; with A498 renal, 92.9%; in the experiment on CCRF-CEM leukemia it was 86.4%. Moreover, in the experiment with MOLT-4 leukemia, the growth was 96%.
As for `O=C1Nc2c(ccc(Cl)c2Cl)/C1=C/c1ccc([N+](=O)[O-])cc1`, the growth in the experiment with HCT-15 colon was 89.4%; in the experiment on HT29 colon, 99.2%; in the experiment on SNB-75 CNS, 95.9%; in the experiment with SNB-19 CNS it was 81.3%; in the experiment on U251 CNS it was 92.3%; with PC-3 prostate, 95.3%. The growth with SK-MEL-5 melanoma is 99.6%; in the experiment with UACC-62 melanoma, 102%; in the experiment on LOX IMVI melanoma it was 89.5%; with SK-MEL-28 melanoma, 111%; in the experiment with SK-MEL-2 melanoma it was 99.1%; in the experiment with EKVX NSCLC, 84.3%. Also, the growth in the experiment on UO-31 renal is 79.7%; with ACHN renal, 87.8%; in the experiment with CAKI-1 renal, 59.6%; in the experiment with A498 renal it was 99.4%; in the experiment with CCRF-CEM leukemia, 2.94% (active); in the experiment with MOLT-4 leukemia it was 96.3%.
As to `COc1ccc2c(c1)OC1=C(C(=O)OC1)C2c1cc(OC)c(OC)c(OC)c1` (stereo not given), the growth in the experiment with HCT-15 colon is 19%; in the experiment with HT29 colon, 6.93% (active); in the experiment on SNB-75 CNS, 41.1%; in the experiment on SNB-19 CNS, 33.8%; with PC-3 prostate, 28.1%; in the experiment on SK-MEL-5 melanoma it was 16.1%. The growth in the experiment with UACC-62 melanoma was 42.3%; in the experiment with LOX IMVI melanoma it was 50.8%; in the experiment with SK-MEL-28 melanoma it was 53.5%; in the experiment with SK-MEL-2 melanoma it was 27.3%; in the experiment with EKVX NSCLC, 50.7%; in the experiment with SN12C renal, 47.7%. Also, the growth with UO-31 renal was 51.5%; with TK-10 renal, 67.4%; in the experiment on ACHN renal, 48.8%; in the experiment with CAKI-1 renal it was 55.6%; in the experiment on A498 renal, -1.39% (active); in the experiment with CCRF-CEM leukemia it was 13.8%. Besides, the growth in the experiment on MOLT-4 leukemia was 20.4%.
Regarding `COc1ccc(-c2nc3sccn3c2/C=C/C(=O)c2cc(OC)c(OC)c(OC)c2)cc1`, the growth was 40.2% in the experiment with HCT-15 colon; 46.9% in the experiment with HT29 colon; 37.2% in the experiment on SNB-75 CNS; 59.9% in the experiment on SNB-19 CNS; 32.2% in the experiment with PC-3 prostate; -10.9% (active) in the experiment on SK-MEL-5 melanoma. Besides, the growth in the experiment on UACC-62 melanoma is 46.6%; in the experiment on LOX IMVI melanoma, 41.4%; with SK-MEL-28 melanoma, 84.2%; in the experiment on SK-MEL-2 melanoma, 43.9%; in the experiment on EKVX NSCLC, 60%; with SN12C renal, 62.5%. Further, the growth with UO-31 renal was 17.6%; in the experiment on TK-10 renal, 82.7%; with ACHN renal it was 55.7%; with CAKI-1 renal, 42.4%; in the experiment with A498 renal, 84.9%; with MOLT-4 leukemia it was 29.8%.
For the compound `O=C1CCCCCCCCC(O)C(O)CCCC(c2cccs2)O1` (stereo not given), the growth with HCT-15 colon is 96.7%; in the experiment on HT29 colon it was 114%; with SNB-75 CNS it was 102%; in the experiment with SNB-19 CNS, 87.1%; in the experiment with U251 CNS, 98.3%; with PC-3 prostate, 88.2%. For the same compound, the growth with SK-MEL-5 melanoma is 91%; in the experiment on UACC-62 melanoma it was 81.8%; in the experiment on LOX IMVI melanoma, 96.5%; in the experiment on SK-MEL-28 melanoma, 123%; with SK-MEL-2 melanoma, 120%; in the experiment with EKVX NSCLC it was 82.2%. In addition, the growth with TK-10 renal was 115%; in the experiment with CAKI-1 renal, 93.9%; in the experiment on A498 renal, 102%; in the experiment with MOLT-4 leukemia, 31%.
For the compound `CC(=O)OC1CCC2(C)C(CCC3C4CC=C(C(C)=O)C4(C)OC(=O)CC32)C1` (stereo not given), the growth was 5.27% (active) in the experiment on HCT-15 colon; -59.4% (active) in the experiment with HT29 colon; 95% with SNB-75 CNS; 94.6% with SNB-19 CNS; 73.2% in the experiment on PC-3 prostate; 54.7% in the experiment with SK-MEL-5 melanoma. Further, the growth was 37.8% in the experiment with UACC-62 melanoma; -19.9% (active) in the experiment with LOX IMVI melanoma; 4.51% (active) with SK-MEL-28 melanoma; 17.7% in the experiment on SK-MEL-2 melanoma; 87.2% in the experiment on EKVX NSCLC; 21.3% in the experiment with UO-31 renal. Besides, the growth with TK-10 renal is -20.2% (active); in the experiment on ACHN renal it was 7.04% (active); in the experiment with CAKI-1 renal, 39.4%; with CCRF-CEM leukemia, -27.5% (active); in the experiment on MOLT-4 leukemia, -37.1% (active).
Consider `CCCN=C(N)c1ccc(NC(=O)c2ccc(C(=O)Nc3ccc(C(N)=NCCC)cc3)cc2)cc1`, for which the growth was 99.7% with HCT-15 colon; 102% in the experiment with HT29 colon; 78.1% in the experiment with SNB-75 CNS; 105% with SNB-19 CNS; 90.8% in the experiment on PC-3 prostate; 27.2% in the experiment on SK-MEL-5 melanoma. Besides, the growth was 90.2% with UACC-62 melanoma; 108% in the experiment with LOX IMVI melanoma; 110% with SK-MEL-28 melanoma; 97.2% with SK-MEL-2 melanoma; 96.1% in the experiment with EKVX NSCLC; 93.1% in the experiment with SN12C renal. In addition, the growth in the experiment on UO-31 renal was 79.8%; in the experiment on TK-10 renal it was 99%; in the experiment on ACHN renal, 91.8%; in the experiment on CAKI-1 renal, 95%; with CCRF-CEM leukemia, 108%; in the experiment with MOLT-4 leukemia, 78.2%.
Regarding `C=C1C(=O)O[C@H]2[C@H]1CC/C(COC(=O)/C=C/c1c[nH]c3ccccc13)=C\CC[C@@]1(C)O[C@@H]21`, the growth in the experiment on HCT-15 colon is -64.6% (active); with HT29 colon, -83.6% (active); in the experiment on SNB-75 CNS, -53.7% (active); with SNB-19 CNS it was -68.8% (active); in the experiment with U251 CNS it was -98.1% (active); with PC-3 prostate it was -73.4% (active). For the same compound, the growth was -98.4% (active) with SK-MEL-5 melanoma; -71.9% (active) in the experiment with UACC-62 melanoma; -97.3% (active) in the experiment on LOX IMVI melanoma; -54% (active) in the experiment with SK-MEL-28 melanoma; -83.7% (active) with SK-MEL-2 melanoma; -41.4% (active) in the experiment on EKVX NSCLC. Further, the growth was -100% (active) in the experiment with UO-31 renal; -99.2% (active) with TK-10 renal; -98.8% (active) in the experiment with A498 renal; 2.46% (active) with CCRF-CEM leukemia; 5.13% (active) in the experiment on MOLT-4 leukemia.
